# Compound activity: PubChem, National Center for Advancing Translational Sciences (NCATS)
# The list is a sample of the results.
# CHX counter: counter-screen hit for Shiga toxin inhibitors, cycloheximide. cell reporter, cycloheximide protein synthesis inhibition counterscreen. max response, %. hit rate 12% among 300,000. AID 2314; in the data active = max response mostly above about 13%, no sharp cut-off; inactive = mostly below about 14%; also: read at 38.3 µM for the half of the compounds with a filed dose
# Shiga toxin inh: inhibitors of Shiga toxin in Vero cells; Vero cells, Shiga toxin protein synthesis inhibition reporter; inhibition, % at 38.7 µM; hit rate 9.2% among 290,000; AID 2315; in the data active = inhibition mostly above about 28%, no sharp cut-off; inactive = mostly below about 43%
# MARV entry inh: blocks Marburg virus binding to or entry into cells | Marburg virus pseudotyped entry inhibition, cell reporter | Potency, µM (highest dose often 37.8 µM), usual class: inhibitors | hit rate 1.8% among 300,000 | AID 540276; calls by dose curve; tested in HEK293 cells
# LASV entry inh: blocks Lassa virus binding to or entry into cells. Lassa virus pseudotype entry inhibition, cell reporter. Potency, µM (doses to about 37.9 µM), usual class: inhibitors. hit rate 1.2% among 300,000. AID 540256; calls by dose curve; tested in HEK293 cells; also: nearly all actives have a fitted effect of over 50% in size
# WI-38 cytotox: toxic to WI-38 fibroblasts in PNC inhibitor counter-screen | Potency, µM (doses to about 46.1 µM), usual class: inhibitors | WI-38 normal lung fibroblasts, ATPLite luminescence ATP viability, 24 h | 120 tested, under 10 active | shares compounds with MARV entry inh
# PNC inh conf: confirmation of perinucleolar compartment assembly inhibitors | hit rate 50% among 120 | shares compounds with MARV entry inh | Potency, µM (titrated, usually from 46.1 µM), usual class: inhibitors | AID 2730 | PC3M PTB-GFP, PNC prevalence imaging, 16 h
# PC3M caspase: activates caspase 3/7 in PC3M cells in PNC counter-screen | shares compounds with MARV entry inh | PC3M-GFP caspase 3/7 activation, luminescence, 24 h | activity change, positive = activation, % at 46.1 µM | 120 tested, under 10 active | AID 2731
# A number is an active result; . = inactive; ? = inconclusive; / = no result shown. Unless noted, calls follow the shape of the dose curve; as a rule, active = well fitted curve in the direction sought with a large enough effect; inconclusive = small, poorly fitted or top-dose-only effect, or another doubt; inactive = no such curve, though single readings can be large; an effect the other way counts as inactive or inconclusive.
SMILES,CHX counter,Shiga toxin inh,MARV entry inh,LASV entry inh,WI-38 cytotox,PNC inh conf,PC3M caspase
COc1ccc(CC(=O)NCc2nnc(SCC(=O)c3ccc(OC)cc3)n2C)cc1,.,.,.,.,/,/,/
CN(C)c1nc(OCCNC(=O)COc2ccccc2Cl)nc(N(C)C)n1,.,.,.,.,.,?,.
Cc1ccc(-n2cc(-c3ccccc3)c3c(NN4CCOCC4)ncnc32)cc1,.,.,.,.,.,.,.
COc1cc(C(=O)Oc2ccccc2/C=N/NC(=O)c2ccc(Cl)cc2)cc(OC)c1OC,15,55,12µM,11µM,?,?,.
Cc1cc(C(=O)N/N=C/c2cc(Br)cc(Br)c2OC(=O)c2ccccc2)n[nH]1,.,.,.,?,.,?,.
O=C1/C(=C\c2ccco2)CCC/C1=C\c1ccco1,.,.,?,?,/,/,/
O=C(NCc1cccs1)C1CCCN(c2nc3ccccc3o2)C1 (stereo not drawn),.,.,.,.,/,/,/
Nc1cccc2nc3ccccc3cc12,.,.,/,/,.,?,?
O=C(NCc1ccco1)c1ccccc1-c1nc(-c2ccc(F)cc2)no1,.,.,.,.,/,/,/
CCc1ccc(CNC(=O)c2cc3c(s2)-c2ccccc2OC3)cc1,/,/,.,/,/,/,/
COc1ccc(-c2cc(C#N)nc(N3CCN(C)CC3)n2)cc1,.,.,?,.,.,?,.
CCOC(=O)c1ccc(NC(=O)C2Cc3ccccc3C(=O)O2)cc1 (stereo not drawn),/,/,?,.,/,/,/
COc1ccc(-c2csc(NC(=O)c3ccc(OCC(=O)N4CCOCC4)c(OC)c3)n2)cc1,.,.,?,?,.,?,.
S=c1[nH]nc(-c2ccncc2)n1/N=C/c1cccc(Cl)c1,.,.,/,/,/,/,/
CCN(CC(=O)Nc1ccc(OC)cc1)C(=O)c1ccc2ccccc2c1,/,/,.,.,/,/,/
CC(=O)Nc1ccc(S(=O)(=O)Oc2ccc3c(c2)C(C)=CC(C)(C)N3)cc1,16,.,?,0.82µM,.,5µM,.
